“And” between values parts separate entries of the source, which are not always exact repeats. Equal values may be shown once. Results filed as inconclusive are left out. The source holds several records for some structures; these can differ, active in one and inactive in another. The source made the active and inactive calls. Unless noted, calls follow the shape of the dose curve; as a rule, active = well fitted curve in the direction sought with a large enough effect in the repeat runs; inconclusive = weak or mixed curves; inactive = no such curve, though single readings can be large; an effect the other way counts as inactive or inconclusive.

Experiment [1] can be described thus: qHTS assay to identify small molecule antagonists of the estrogen receptor alpha (ER-alpha) signaling pathway using the BG1 cell line in the presence of 0.1 nM 17-beta-estradiol - cell viability counter screen (AID 1259241). Also: nearly all actives have a fitted effect of over 40% in size. The method, boiled down: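 In this screen, hormone-deprived VM7Luc4E2 cells were seeded at 4,000 per well, dosed with compound and 0.1 nM estradiol final, and incubated 22 hr at 37C and 5% CO2; fluorogenic live-cell protease signal reported viability.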
For orientation: Quantitative high-throughput screening tests each substance at several concentrations.

A short description of experiment [2]: qHTS assay to identify small molecule antagonists of the androgen receptor (AR) signaling pathway using the MDA cell line in the presence of 0.5 nM R1881 - cell viability counter screen (AID 1259242). Also: nearly all actives have a fitted effect of over 45% in size. In short, it runs like this: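 Cytotoxicity toward MDA-kb2 cells is measured by CellTiter-Fluor live-cell protease fluorescence after 16 hr compound exposure at 37C in the presence of 0.5 nM R1881 stimulator.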

In experiment [3] the target is Androgen receptor (Homo sapiens) (UniProt P10275). In words: qHTS assay to identify small molecule antagonists of the androgen receptor (AR) signaling pathway using the MDA cell line in the presence of 0.5 nM R1881 (AID 1259243). Also: nearly all actives have a fitted effect of over 50% in size. The method, boiled down:
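Steps: seed MDA-kb2 cells, incubate 5 hr at 37C; pin-transfer compounds in DMSO; add R1881 to 0.5 nM final; incubate 16 hr; add ONE-Glo, wait 30 min at room temperature; read luminescence.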

Experiment [4] concerns the target Estrogen receptor (Homo sapiens) (UniProt P03372). Nature of the experiment: qHTS assay to identify small molecule antagonists of the estrogen receptor alpha (ER-alpha) signaling pathway using the BG1 cell line in the presence of 0.1 nM 17-beta-estradiol (AID 1259244). Also: nearly all actives have a fitted effect of over 50% in size. In short, it runs like this: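 After 5 days in hormone-depleted medium (charcoal-stripped serum, no phenol red), VM7Luc4E2 cells were seeded, incubated 24 h, then co-treated with compound and 0.1 nM (final) estradiol for 22 h before luminescence detection.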

Experiment [5] in a line: qHTS assay to identify small molecule phospholipidosis (PLD) inducers (AID 1259344; active = well fitted curve in the direction sought with a large enough effect; an effect the other way counts as inactive or inconclusive). The method, boiled down: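 HepG2 cells, 900/well, treated with compound plus LipidTOX Red for 24 h at 37 C; amiodarone positive and DMSO negative controls. Fixed with paraformaldehyde/Hoechst, then high-content imaging scored LipidTOX pit count and integrated intensity per well and per cell.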

Experiment [6] in a line: qHTS assay to identify small molecule HDAC inhibitors (AID 1259364). Also: nearly all actives have a fitted effect of over 45% in size. Also: potency is read from the fitted curve at half-maximal effect. The method, boiled down:
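Homogeneous cell-based luminescent assay of endogenous class I/II HDAC activity; HCT-116 cells, 2 h compound exposure, 30 min HDAC-Glo development at RT.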

Experiment [7] can be described thus: qHTS assay to identify small molecule HDAC inhibitors - cell viability counter screen (AID 1259365). Also: series mostly up to about 92 µM; nearly all actives have a fitted effect of over 50% in size. In short, it runs like this: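 Measured quantity is CellTiter-Glo luminescence from wild-type HCT-116 cells after compound incubation of 2hr at 37C, 5% CO2; reagent developed 30min at room temperature.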
Experiment [8] is described as follows: qHTS assay to identify small molecule agonists of the sonic hedgehog signaling (Shh) pathway - cell viability counter screen (AID 1259366). Also: nearly all actives have a fitted effect of over 50% in size. Also: potency is read from the fitted curve at half-maximal effect. The method, boiled down: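 In quantitative high-throughput format, 3T3 Gli1-Luc cells were exposed to compounds for 24hr and multiplexed for viability using CellTiter-Fluor, incubated 1hr at 37C before the fluorescence read.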

Experiment [9] in a line: qHTS assay to identify small molecule agonists of the sonic hedgehog signaling (Shh) pathway (AID 1259368; calls by dose curve;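 also: NIH/3T3-derived 3T3Gli1-Luc cells carrying a stable Gli1-driven firefly luciferase reporter; series mostly up to about 92 µM; nearly all actives have a fitted effect of over 15% in size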). In short, it runs like this: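 Steps: seed 3T3 Gli1-Luc cells, incubate 4 hr at 37 C, pin-transfer compounds in DMSO alongside a positive control, incubate 24 hr, add luciferase detection reagent, wait 30 min at room temperature, read luminescence.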
Experiment [10] can be described thus: qHTS assay to identify small molecule antagonists of the sonic hedgehog signaling (Shh) pathway (AID 1259369; calls by dose curve; also: nearly all actives have a fitted effect of over 45% in size; also: potency is read from the fitted curve at half-maximal effect). In short, it runs like this: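 Inhibition of Shh signalling is measured as reduced Gli1-response-element firefly luciferase output in an NIH/3T3-derived stable reporter clone stimulated with conditioned medium for 24hr.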
A short description of experiment [11]: qHTS assay to identify small molecule agonists of the androgen receptor (AR) signaling pathway in the presence of an antagonist - cell viability counter screen (AID 1259379).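 Also: MDA-kb2 human breast cancer cells carrying an MMTV luciferase reporter; series mostly up to about 92 µM; nearly all actives have a fitted effect of over 25% in size.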 The method, boiled down:
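Fluorescence from CellTiter-Fluor, added after 15 hr and read 1 hr later, gave cell viability. Cells were MDA-kb2 exposed to compounds (15 concentrations) in the presence of 3.0uM nilutamide at 37C, 0% CO2.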

Experiment [12] can be described thus: qHTS assay to identify small molecule agonists of the estrogen receptor beta (ER-beta) signaling pathway - cell viability counter screen (AID 1259380). Also: nearly all actives have a fitted effect of over 30% in size. In short, it runs like this: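 Same-well viability counter screen. Cells: ER-beta-UAS-bla HEK293T, plated 6 hr before compound, in 2% charcoal-stripped FBS. Compound exposure 16 hr, 37C; viability by CellTiter-Glo luminescence after 30 min at room temperature.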

In experiment [13] the target is Androgen receptor (Homo sapiens) (UniProt P10275). In words: qHTS assay to identify small molecule agonists of the androgen receptor (AR) signaling pathway in the presence of an antagonist (AID 1259381; calls by dose curve; also: nearly all actives have a fitted effect of over 15% in size; also: potency is read from the fitted curve at half-maximal effect). The method, boiled down:
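Cells are MDA-kb2 (human breast carcinoma, MMTV-luc, AR/GR responsive). Nilutamide is present at 3.0uM final throughout; compounds are added at 15 concentrations and incubated 16hr at 37C before ONE-Glo luminescence detection.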

A short description of experiment [14]: qHTS assay to identify small molecule antagonists of the estrogen receptor beta (ER-beta) signaling pathway - cell viability counter screen (AID 1259382). Also: series mostly up to about 92 µM; nearly all actives have a fitted effect of over 55% in size. The method, boiled down:
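Following a 6 hr plating period, HEK293T cells carrying a UAS-driven beta-lactamase reporter under ER-beta control received compounds and 1nM E2 (final). After 16 hr at 37C and 2 hr substrate loading, CellTiter-Glo luminescence indicated viability.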

Experiment [15] concerns the target Estrogen receptor (Homo sapiens) (UniProt P03372). In words: qHTS assay to identify small molecule agonists of the estrogen receptor alpha (ER-alpha) signaling pathway in the presence of an antagonist (AID 1259383; calls by dose curve; also: nearly all actives have a fitted effect of over 15% in size; also: potency is read from the fitted curve at half-maximal effect; as to activation: top concentration of the series differs between compounds). In short, it runs like this: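 Cells are hormone-deprived for 5 days (charcoal-stripped FBS, no phenol red), plated for 24hr, spiked with 10.0nM ICI-182,780, then dosed at 15 concentrations. After 22hr at 37C, ONE-Glo luminescence reports ERE-luciferase activity.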

The nature of experiment [16]: qHTS assay to identify small molecule agonists or antagonists of the thyroid stimulating hormone receptor (TSHR) signaling pathway - wild type cell line counter screen (AID 1259384; calls by dose curve). The method, boiled down:
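Wild-type Hek293 cells, 800/well, 18 h at 37C, then compound with Ro20-1724 for 30 min RT. cAMP by HTRF (cAMP-d2/anti-cAMP cryptate), 1 h RT, fluorescence read. 15 concentrations, triplicates.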

Experiment [17] concerns the target Thyrotropin receptor (Homo sapiens) (UniProt P16473). In words: qHTS assay to identify small molecule antagonists of the thyroid stimulating hormone receptor (TSHR) signaling pathway (AID 1259385; calls by dose curve; also: nearly all actives have a fitted effect of over 20% in size). The method, boiled down: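 TSHR-HEK293 cells (800/well) plated 18 h, then compounds with Ro20-1724 and TSH at 1.5 ng/mL final, 30 min at room temperature. cAMP quantified by HTRF (cAMP-d2/anti-cAMP-cryptate, 1 h); 15 concentrations in triplicate.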

The nature of experiment [18]: qHTS assay to identify small molecule antagonists of the sonic hedgehog signaling (Shh) pathway - cell viability counter screen (AID 1259367). Also: nearly all actives have a fitted effect of over 55% in size. Also: potency is read from the fitted curve at half-maximal effect. The method, boiled down:
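NIH/3T3-derived Gli1-Luc reporter cells, 2,000/well, plated 4 hr before compound addition, then stimulated with conditioned medium for 24 hr at 37C. Viability measured in the same wells by CellTiter-Fluor fluorescence, reagent added at 23 hr for 1 hr.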

The target of experiment [19] is Estrogen receptor beta (Homo sapiens) (UniProt Q92731). Nature of the experiment: qHTS assay to identify small molecule agonists of the estrogen receptor beta (ER-beta) signaling pathway (AID 1259377; active = well fitted activation curve with a large enough effect in the signal ratio in the repeat runs, not every such curve was filed as active; the % refers to the signal ratio). In short, it runs like this: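 Reporter cells (HEK293T, ER-beta-UAS-bla) receive compounds or DMSO after a 6 hr pre-incubation. They then incubate 16 hr at 37C/5% CO2, and fluorescence from LiveBLAzer B/G substrate is measured after 2 hours at room temperature.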

Experiment [20] has the same target. Nature of the experiment: qHTS assay to identify small molecule antagonists of the estrogen receptor beta (ER-beta) signaling pathway (AID 1259378; active = well fitted inhibition curve with a large enough effect in the signal ratio in the repeat runs, not every such curve was filed as active; the % refers to the signal ratio). In short, it runs like this:
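ER-beta-UAS-bla HEK293T cells in 2% charcoal-stripped FBS medium treated with compound plus 1nM final 17-beta-estradiol for 16 hr at 37C. Beta-lactamase reporter read by FRET substrate fluorescence after 2 hours at room temperature.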

Chain of Estrogen receptor beta (Homo sapiens) (Q92731 whole entry, looked up): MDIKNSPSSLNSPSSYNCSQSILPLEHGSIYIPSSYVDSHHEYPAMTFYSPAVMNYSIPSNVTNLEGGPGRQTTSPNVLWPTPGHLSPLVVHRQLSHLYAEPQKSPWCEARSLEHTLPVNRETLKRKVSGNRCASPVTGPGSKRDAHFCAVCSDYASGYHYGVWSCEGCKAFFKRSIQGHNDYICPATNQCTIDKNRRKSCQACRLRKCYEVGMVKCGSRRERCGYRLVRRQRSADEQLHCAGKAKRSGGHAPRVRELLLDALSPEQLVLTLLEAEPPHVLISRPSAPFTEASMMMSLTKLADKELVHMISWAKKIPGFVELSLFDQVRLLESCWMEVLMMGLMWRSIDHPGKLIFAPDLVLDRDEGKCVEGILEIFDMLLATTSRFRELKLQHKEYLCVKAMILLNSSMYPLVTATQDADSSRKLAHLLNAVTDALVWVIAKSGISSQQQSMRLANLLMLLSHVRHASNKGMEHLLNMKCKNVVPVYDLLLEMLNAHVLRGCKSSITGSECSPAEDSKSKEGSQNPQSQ
Chain of Thyrotropin receptor (Homo sapiens) (P16473 whole entry, looked up): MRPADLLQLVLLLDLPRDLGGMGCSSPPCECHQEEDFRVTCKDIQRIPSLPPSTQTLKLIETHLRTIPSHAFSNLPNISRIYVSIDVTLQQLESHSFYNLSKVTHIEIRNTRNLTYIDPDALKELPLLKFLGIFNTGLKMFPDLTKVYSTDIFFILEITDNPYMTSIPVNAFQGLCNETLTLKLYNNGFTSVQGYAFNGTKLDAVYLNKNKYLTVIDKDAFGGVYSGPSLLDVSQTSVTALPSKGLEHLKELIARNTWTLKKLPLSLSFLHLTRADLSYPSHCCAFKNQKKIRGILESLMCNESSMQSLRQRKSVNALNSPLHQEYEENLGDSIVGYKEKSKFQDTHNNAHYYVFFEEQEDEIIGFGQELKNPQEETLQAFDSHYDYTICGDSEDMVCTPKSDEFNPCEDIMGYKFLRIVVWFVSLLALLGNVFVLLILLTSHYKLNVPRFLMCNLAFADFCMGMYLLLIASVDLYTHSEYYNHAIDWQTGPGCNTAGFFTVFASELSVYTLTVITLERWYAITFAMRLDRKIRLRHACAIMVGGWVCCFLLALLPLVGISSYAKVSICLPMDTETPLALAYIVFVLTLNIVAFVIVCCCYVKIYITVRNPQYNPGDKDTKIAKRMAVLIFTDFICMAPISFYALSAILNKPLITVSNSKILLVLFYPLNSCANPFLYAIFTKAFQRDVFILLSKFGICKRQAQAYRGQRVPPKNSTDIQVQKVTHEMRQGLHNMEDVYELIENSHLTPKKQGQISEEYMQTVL
Chain of Estrogen receptor (Homo sapiens) (P03372 whole entry, looked up): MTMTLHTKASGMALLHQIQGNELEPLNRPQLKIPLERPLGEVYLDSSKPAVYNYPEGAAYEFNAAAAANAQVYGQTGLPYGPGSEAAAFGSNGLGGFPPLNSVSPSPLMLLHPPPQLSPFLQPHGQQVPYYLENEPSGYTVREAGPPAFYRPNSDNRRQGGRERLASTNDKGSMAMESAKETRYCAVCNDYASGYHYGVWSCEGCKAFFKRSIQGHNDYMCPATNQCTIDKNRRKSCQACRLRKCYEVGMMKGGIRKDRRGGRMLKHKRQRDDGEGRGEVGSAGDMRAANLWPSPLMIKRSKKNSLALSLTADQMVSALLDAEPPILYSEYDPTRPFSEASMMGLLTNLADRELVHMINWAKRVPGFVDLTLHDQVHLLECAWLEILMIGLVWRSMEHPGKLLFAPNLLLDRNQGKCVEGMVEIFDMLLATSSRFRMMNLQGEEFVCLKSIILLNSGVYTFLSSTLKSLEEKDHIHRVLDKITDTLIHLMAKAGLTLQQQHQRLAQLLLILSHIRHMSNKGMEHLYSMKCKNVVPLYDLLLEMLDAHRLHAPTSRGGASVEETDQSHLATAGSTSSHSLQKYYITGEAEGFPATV
Chain of Androgen receptor (Homo sapiens) (P10275 whole entry, looked up): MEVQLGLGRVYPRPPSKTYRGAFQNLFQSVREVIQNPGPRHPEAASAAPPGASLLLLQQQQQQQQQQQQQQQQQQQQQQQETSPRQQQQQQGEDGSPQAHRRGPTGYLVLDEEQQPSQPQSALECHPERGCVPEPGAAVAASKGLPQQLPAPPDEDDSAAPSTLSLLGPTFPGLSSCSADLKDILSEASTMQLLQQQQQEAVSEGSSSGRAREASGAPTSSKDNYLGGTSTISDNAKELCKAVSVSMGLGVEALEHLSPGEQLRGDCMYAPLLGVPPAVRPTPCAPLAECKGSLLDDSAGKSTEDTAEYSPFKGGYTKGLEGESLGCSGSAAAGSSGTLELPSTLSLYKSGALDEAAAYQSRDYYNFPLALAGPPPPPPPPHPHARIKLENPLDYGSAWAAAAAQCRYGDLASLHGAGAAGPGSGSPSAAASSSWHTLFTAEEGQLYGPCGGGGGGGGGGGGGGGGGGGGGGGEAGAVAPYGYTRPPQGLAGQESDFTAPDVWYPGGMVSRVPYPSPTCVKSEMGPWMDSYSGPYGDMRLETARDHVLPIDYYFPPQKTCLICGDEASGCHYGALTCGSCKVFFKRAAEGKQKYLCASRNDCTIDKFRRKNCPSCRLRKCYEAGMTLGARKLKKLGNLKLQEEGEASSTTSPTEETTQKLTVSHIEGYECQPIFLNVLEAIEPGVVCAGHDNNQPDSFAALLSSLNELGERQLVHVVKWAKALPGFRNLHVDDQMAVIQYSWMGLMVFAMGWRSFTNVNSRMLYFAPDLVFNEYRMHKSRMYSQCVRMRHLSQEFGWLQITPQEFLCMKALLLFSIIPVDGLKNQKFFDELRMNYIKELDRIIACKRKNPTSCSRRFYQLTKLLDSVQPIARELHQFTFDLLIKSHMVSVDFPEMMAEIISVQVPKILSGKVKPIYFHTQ

For the compound `Oc1ccc(/C=C/c2cc(O)cc(O)c2)cc1`, the Potency entry in experiment [1], in [2], in experiment [3], in [4], in experiment [11] and in [12] was “inactive” in each case. In [14], the Potency result is “inactive”. In addition, the compound was classed as inactive in experiment [5], in experiment [7], in experiment [9], in [16] and in [17]. Moreover, the Potency was 1.95 µM (active) and 1.22 µM (active) and 2.98 µM (active) in experiment [6]; 21.9 µM (active) and 24.3 µM (active) in [8]; 9.78 µM (active) and 17.2 µM (active) in experiment [10]; 1.95 µM (active) in [13]; 4.37 µM (active) and 8.63 µM (active) and 13.3 µM (active) in experiment [15].
As for `NNC(=O)c1ccncc1`, the Potency entry in experiment [1], in experiment [2], in experiment [4], in experiment [6], in experiment [8] and in [18] was “inactive” each time. The Potency entry in [10], in experiment [20], in experiment [11], in experiment [12], in experiment [14] and in experiment [15] was “inactive” in each case. Moreover, the call in [5], in [7], in experiment [9], in [19], in experiment [16] and in experiment [17] was inactive.
On to `C1N2CN3CN1CN(C2)C3`, for which the Potency entry in experiment [1], in [2], in experiment [3], in experiment [6], in [8] and in experiment [10] was “inactive” throughout. Moreover, the Potency result in [20], in experiment [11], in experiment [12], in experiment [13] and in experiment [14] was “inactive” in each case. Further, the call in experiment [5], in experiment [7], in [9], in experiment [19], in experiment [16] and in experiment [17] was inactive.
As to `O=C(c1ccccc1)c1ccccc1`, the Potency result in experiment [1], in experiment [2], in experiment [3], in experiment [6], in experiment [8] and in experiment [10] was “inactive” each time. Further, the Potency entry in experiment [11], in [12], in experiment [13] and in experiment [14] was “inactive” each time. The compound was called inactive in [5], in [7] and in experiment [9].
With `NC(=O)c1ccccc1O`, the Potency result in experiment [1], in experiment [2], in experiment [4], in experiment [6], in [8] and in [10] was “inactive” throughout. In addition, the Potency entry in [20], in [11], in experiment [12], in experiment [14] and in experiment [15] was “inactive” in each case. The result in experiment [5], in experiment [7], in experiment [9], in experiment [19], in [16] and in [17] was inactive.
`CC(=O)NS(=O)(=O)c1ccc(N)cc1`: the Potency result in experiment [1], in experiment [2], in experiment [4], in [6], in experiment [8] and in experiment [10] was “inactive” each time. Moreover, the Potency entry in [20], in [11], in experiment [12], in experiment [14] and in experiment [15] was “inactive” each time. The compound was classed as inactive in [5], in experiment [7], in experiment [9] and in experiment [19].
Turning to `CCCC(O)C(CC)CO` (configuration not stated), the Potency entry in experiment [1], in experiment [2], in experiment [4], in [6], in experiment [8] and in [18] was “inactive” throughout. Moreover, the Potency entry in experiment [10], in experiment [20], in experiment [11], in experiment [12], in experiment [14] and in experiment [15] was “inactive” throughout. For the same compound, the outcome in [5], in [7], in experiment [9] and in experiment [19] was inactive.
For the compound `Cc1cn([C@H]2C[C@H](N=[N+]=[N-])[C@@H](CO)O2)c(=O)[nH]c1=O`, the Potency result in [1], in experiment [2], in experiment [4], in experiment [6], in experiment [8] and in experiment [11] was “inactive” throughout. The Potency entry in [12], in experiment [14] and in experiment [15] was “inactive” throughout. Further, the compound was called inactive in experiment [5], in experiment [7] and in [9]. Besides, the Potency was 70.5 µM (active) and inactive in [18]; 17.7 µM (active) and inactive in experiment [10].

Source of the values: PubChem BioAssay (Tox21).
